Source: PubChem BioAssay (NCI)
The panel holds about 83,000 compounds, 20% with a hit somewhere; the sample as a whole holds those more often.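 Negative percent growth values reflect cell death: -40 means 40% of the cells present at the start died, and -100 means all died.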 Unmarked numbers belong to inactive results. Activity calls are given as the source filed them. Rule for the calls: active = growth percent below 10; inactive = the rest.

These compounds were tested on SK-MEL-5 melanoma (assay: NCI-60 one-dose screen, 48 h (100 = growth as untreated, 0 = no growth, -100 = all killed)). Details: 10 µM unless noted.
With `COc1cc(OC)c(NC(=O)c2cc3ccccc3cc2O)cc1Cl` the growth was 51.4%. In the case of `Cc1cn(-c2cc(NC(=O)c3cccc(C#Cc4cccc5[nH]nc(N)c45)c3)cc(C(F)(F)F)c2)cn1`, the growth is reported as 34.5%. In the case of `CCOC(=O)C/C(=N\Nc1cc(=O)[nH]c2ccc(Br)cc12)C(=O)OCC`, the growth is reported as 95.1%. `CS(=O)(=O)Nc1cc(-c2ccc3ncnc(Nc4ccc5c(cnn5Cc5ccc(F)cc5)c4)c3c2)cnc1Cl` gave a growth of 13.9%. With `CCCCNC(=O)Oc1ccc(/C(=C(/C)Cc2ccc(OC)cc2)c2ccc(OCCN(CC)CC)cc2)cc1` the growth was 79.1%. `COc1ccc(-c2nc3c(ncc4ccc(=O)[nH]c43)s2)cc1` showed a growth of 74.3%. `COc1c(C(=O)Nc2ccc(C)c(Br)c2)ccc2ccccc12` gave a growth of 98.3%. In the case of `O=C(Nc1nc2ccccc2s1)c1ccc(F)cc1`, the growth is reported as 91.3%. For `CN(C)c1ccc(C(=O)OCCCCCCl)cc1`, the growth was 98.5%. `Cn1ccnc1C(=O)/C=C/c1ccc(CC(=O)Nc2cc(C(F)(F)F)cc(C(F)(F)F)c2)cc1` showed a growth of 76.5%. For `c1ccc(-c2oc(-c3ccccc3)c(CN3CCCCC3)c2CN2CCCCC2)cc1`, the growth was -87% (active). With `O=C1/C(=C/c2ccccc2Br)COc2ccc(O)cc21` the growth was 94.6%. Compound `COc1ccc(/C=C/C(=O)c2cc3c(N)c(C(=O)Nc4cccc5ccccc45)sc3nc2C)cc1` has a growth of 68.9%. For `CC(C)c1ccc(C(=O)Nc2sc3c(c2C(N)=O)CCC(=O)C3)cc1`, the growth was -62.8% (active). `C=C(C)[C@@H]1CC[C@]2(C(=O)N3CCOCC3)CC[C@]3(C)[C@H](CC[C@@H]4[C@@]5(C)C/C(=C/c6ccncc6)C(=O)C(C)(C)[C@@H]5CC[C@]43C)[C@@H]12` gave a growth of 60.6%. `Cc1cn(-c2cc(NC(=O)c3cncc(C#Cc4cnc(N)c5ncccc45)c3)cc(C(F)(F)F)c2)cn1` showed a growth of 18.3%. `Nc1nc2ccccc2c2c1S(=O)(=O)c1ccc(Cl)cc1C2=O` showed a growth of 28.5%. In the case of `CCC(=C(c1ccc(OCCN2CCCCC2)cc1)c1ccc(OCCN2CCCCC2)cc1)c1ccc(Cl)cc1`, the growth is reported as -96.8% (active). In the case of `O=C1C(Cl)=C(Nc2ccc(S(=O)(=O)N3CCOCC3)cc2)C(=O)c2ccccc21`, the growth is reported as 86.8%. Compound `COc1ccc(C/C(C)=C(\c2ccc(Cl)cc2)c2ccc(OCCN3CCCCC3)cc2)cc1` has a growth of 107%. Compound `COc1cc2c(cc1OC)C(C)N(S(N)(=O)=O)CC2` (stereo unspecified) has a growth of 105%. `Cc1[nH]c(=O)[nH]c(=O)c1Br` was tested, and the growth was 112%. `Clc1cccc(Nc2ncnc3ccc(-c4cnc5[nH]ccc5c4)cc23)c1` gave a growth of 75.4%. `CCCCNC(=O)Oc1ccc(/C(=C(/C)Cc2ccc(OC)cc2)c2ccc(OCCN3CCCC3)cc2)cc1` showed a growth of 47%. For `C#CCOC(=O)/C=C/c1cn(-c2ccccc2)nc1-c1ccc(OC)cc1`, the growth was 92%. For `COC(=O)[C@]1(C)CCC[C@]2(C)[C@H]3C[C@H]4C(C(C)C)=C[C@]3(CC[C@H]21)[C@@H]1C(=O)CC[C@H](OCCC#N)[C@@H]14`, the growth was 79.4%.
